Source: PubChem BioAssay (National Center for Advancing Translational Sciences (NCATS))
ALOX12 inhib: blocks human 12-lipoxygenase activity. Potency, µM (top dose mostly 57.1 µM), actives largely listed as inhibitors. purified 12-hLO, xylenol orange hydroperoxide absorbance. AID 1452. P18054. 0.12% of 150,000 active; further: nearly all actives have a fitted effect of over 55% in size
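150 nM 12hLO, 25 mM Hepes pH 7.0 + 0.01% Triton X-100; cpd preinc 15 min RT; 40 uM arachidonic acid, 30 min RT; Fe-XO 30 min; A573/A405 ratio as read-out.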
IMPase inh: membrane-permeable compound that blocks inositol monophosphatase | P97697 | 120,000 tested, under 10 active | AID 901 | inhibition (IP1 accumulation), % at 46.1 µM | CHO-M1 cells, IP1 accumulation, HTRF TR-FRET ratio; active means well fitted curve in the direction sought with a large enough effect in the signal ratio, not every such curve was filed as active; inconclusive means small, poorly fitted or top-dose-only effect, or a change in a side signal; inactive means no such curve, though single readings can be large or run the other way; the % refers to the signal ratio;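 further: cells stimulated with carbachol in lithium chloride buffer; higher means more IMPase inhibition seen as more IP1 and lower FRET ratio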
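Elevated IP1 in lysates lowers TR-FRET signal (665/620 ratio and 620 channel reported). Cells were CHO-M1, given carbachol (50 uM as added) plus 50mM LiCl, pH 7.4, 30 min, 37C; compounds titrated up to 46 uM; AC50 by Hill equation.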
NPSR antagonist: antagonists of human neuropeptide S receptor cAMP signaling. Q6W5P4. CHO-NPSR cells, cAMP TR-FRET, antagonist mode. Potency, µM (doses to about 38.3 µM), hits mostly inhibitors. 1% of 220,000 active. AID 1461; further: nearly all actives have a fitted effect of over 50% in size
ALDH1A1 block: ALDH1A1 (human) enzyme inhibition; Purified ALDH1A1, NADH fluorescence, propionaldehyde substrate; Potency, µM (highest dose often 75.3 µM), usual class: inhibitors; 7.3% of 220,000 active; AID 1030; active means well fitted inhibition curve with a large enough effect, not every such curve was filed as active; inconclusive means small, poorly fitted or top-dose-only effect, or another doubt; inactive means no such curve, though single readings can be large or run the other way
Target sequence (P00352 whole entry, looked up): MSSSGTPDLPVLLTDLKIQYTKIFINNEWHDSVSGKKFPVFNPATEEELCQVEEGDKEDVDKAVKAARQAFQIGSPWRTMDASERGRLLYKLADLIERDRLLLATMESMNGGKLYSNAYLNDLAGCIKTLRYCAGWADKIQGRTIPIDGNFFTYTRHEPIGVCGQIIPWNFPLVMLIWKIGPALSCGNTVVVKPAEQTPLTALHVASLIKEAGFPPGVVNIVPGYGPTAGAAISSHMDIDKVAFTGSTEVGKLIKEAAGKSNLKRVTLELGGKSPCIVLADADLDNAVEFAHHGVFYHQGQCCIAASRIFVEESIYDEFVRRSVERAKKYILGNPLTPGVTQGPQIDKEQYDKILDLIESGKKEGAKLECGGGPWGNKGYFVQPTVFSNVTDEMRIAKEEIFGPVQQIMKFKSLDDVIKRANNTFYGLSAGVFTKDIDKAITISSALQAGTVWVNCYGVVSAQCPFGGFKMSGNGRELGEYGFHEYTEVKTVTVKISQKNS
IMPase Li inh: cell-permeable IMPase inhibitors with lithium potentiation. CHO-M1 cells, IP1 TR-FRET (IP-One), carbachol + lithium. Potency, µM (titrated, usually from 59.4 µM), hits mostly inhibitors. 0.35% of 210,000 active. AID 1457;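 further: IP1 builds up when IMPase is blocked and the TR-FRET signal falls; nearly all actives have a fitted effect of over 50% in size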
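IP1 accumulation measured by competitive TR-FRET in lysed CHO-M1 cells after 30 min compound exposure at 37C, with a small lithium addition to potentiate weak responses. Hill-equation AC50 from ratio and donor-channel data.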
HPGD inh: inhibitors of human 15-hydroxyprostaglandin dehydrogenase (HPGD); purified HPGD, NADH fluorescence kinetic, PGE2 substrate; Potency, µM, usual class: inhibitors; 4.3% of 150,000 active; active means well fitted inhibition curve with a large enough effect, not every such curve was filed as active; inconclusive means small, poorly fitted or top-dose-only effect, or another doubt; inactive means no such curve, though single readings can be large or run the other way
Target sequence (P15428 whole entry, looked up): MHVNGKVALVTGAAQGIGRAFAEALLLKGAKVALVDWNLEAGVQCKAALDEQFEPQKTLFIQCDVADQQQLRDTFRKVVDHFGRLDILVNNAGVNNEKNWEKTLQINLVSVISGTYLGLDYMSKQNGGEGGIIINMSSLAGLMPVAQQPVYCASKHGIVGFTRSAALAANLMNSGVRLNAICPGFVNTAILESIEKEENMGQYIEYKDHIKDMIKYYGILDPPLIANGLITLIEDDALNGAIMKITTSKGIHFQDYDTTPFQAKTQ
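NADH formation kinetics: reaction with 30 uM PGE2 and 1 mM NAD+ (final), 20 nM enzyme, Tris-HCl pH 8 with Tween 20, after 15 min compound preincubation at room temperature. Fluorescence change, last versus first of five reads.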
Hits are given with their value; – = inactive; ? = inconclusive; · = not tested or not shown; [ ] = another dose, or the depositor's remark. A selection: hits, their analogues and other compounds. The true share with any hit is near 8.9%. Unless noted, the call rests on the fitted dose curve; in most records, active means well fitted curve in the direction sought with a large enough effect; inconclusive means small, poorly fitted or top-dose-only effect, or another doubt; inactive means no such curve, though single readings can be large; an effect the other way counts as inactive or inconclusive.

SMILES | ALOX12 inhib | IMPase inh | NPSR antagonist | ALDH1A1 block | IMPase Li inh | HPGD inh
Cc1ccc(NCc2nnc(SCC(=O)Nc3ccccc3)n2CC2CCCO2)c(C)c1 (stereo not drawn) | – | – | – | 7.9µM | – | –
Cc1ccc(S(=O)(=O)NC(=O)Nc2nccs2)cc1 | · | · | – | · | · | ·
CSc1cccc(CN2CCN(Cc3ccccc3)C(CCO)C2)c1 (stereo not drawn) | · | · | – | – | – | ·
CCn1c(SCC(=O)N/N=C/c2cc(OC)c(O)c(OC)c2)nc2ccccc21 | – | – | – | ? | – | –
COc1cc2cc(C(c3nnnn3C3CCCC3)N3CCCCC3)c(=O)[nH]c2cc1OC (stereo not drawn) | – | – | – | ? | – | –
O=C(CSc1nnc(-c2cccnc2)n1Cc1ccco1)c1ccc(Br)cc1 | – | – | – | – | – | 28µM
Cc1ccc(C(=O)O)cc1-n1c(C)cc(C=O)c1C | · | · | – | 2µM | – | ·
O=C(Cn1c(CC(=O)N2CCCC2)nc2ccccc21)NCc1ccccc1 | – | – | – | – | – | –
Cc1ccnc2c(N3C(=O)C4C5C=CC(C5)C4(C)C3=O)cccc12 (stereo not drawn) | – | – | – | – | – | –
CCOc1ccc(-n2c(Cc3cc(=O)[nH]c(=O)[nH]3)nnc2SCC(=O)Nc2nnc(C)s2)cc1 | · | · | – | – | – | ·
Cc1ccccc1N1C(=O)CC(N2CCC(C(N)=O)CC2)C1=O (stereo not drawn) | – | – | – | ? | – | –
C=CCn1c(SCc2cc([N+](=O)[O-])cc3c2OCOC3)nc2cc(C(=O)O)ccc2c1=O | · | · | ? | 10µM | · | ·
OCCN(Cc1ccccc1)CC(O)COc1ccc(-c2ccccc2)cc1 (stereo not drawn) | · | · | – | ? | – | ·
C=CCN=c1sc(C(=O)OC)cc(=O)n1CC=C | – | – | – | ? | – | –
O=C(NCC(c1ccc(F)cc1)N1CCOCC1)c1ccccc1F (stereo not drawn) | · | · | – | – | · | ·
Cc1ccc(OCCCN2C(=O)C(=O)c3cccc(C)c32)cc1 | – | – | – | 0.071µM | – | 18µM
CC1(CCc2ccccc2)NC(=S)N(c2ccccc2)N1 (stereo not drawn) | ? | · | – | – | – | 40µM
Oc1c(C=NCc2ccncc2)sc2ccccc12 | – | – | – | ? | – | ?
COc1cc(/C=N/NC(=O)CC2(C)OCCCO2)ccc1OCc1ccccc1 | – | · | – | 11µM | – | ?
CN1CCN(C(=O)/C(=C\c2ccccc2)c2ccccc2)CC1 | – | – | – | – | – | 17.8µM
O=c1cc(-c2cccc(O)c2O)oc2ccccc12 | ? | – | · | – | – | 15.8µM
CC1Cc2ccccc2N1C(=O)CSCC(=O)O (stereo not drawn) | – | – | – | – | – | –
Cc1ccc(NC(=O)COC(=O)Cc2csc(-c3cccc(F)c3)n2)cc1C | – | · | – | 11µM | – | –
C=CCNC(=O)COC(=O)/C=C/c1cccs1 | · | · | – | – | – | ·
c1ccc2c3nnc4n(c-3nc2c1)CCCS4 | – | – | – | ? | – | –
SMILES | ALOX12 inhib | IMPase inh | NPSR antagonist | ALDH1A1 block | IMPase Li inh | HPGD inh
Cn1c(SCC(=O)N/N=C/C=C\c2ccco2)nc2ccccc21 | ? | – | – | 5.97µM | – | 20µM
O=C(CCN1CCN(S(=O)(=O)c2ccc(Cl)cc2)CC1)Nc1ccccc1F | · | · | – | ? | – | ·
CN(C)C=Nc1ncc2c3ccccc3n(Cc3ccccc3)c2c1C#N | – | –[9.22 µM] | – | ? | – | ?
COc1cccc(NC(=O)COC(=O)c2nc3nccc(C)n3n2)c1 | – | – | – | – | – | –
CC(=O)Nc1ccccc1-c1nnc(SCc2ccccc2Cl)[nH]c1=O | – | – | – | – | – | 16µM
NC(=O)C(=O)NN=C1C2CC3CC(C2)CC1C3 | · | · | – | – | – | ·
O=C(c1ccccc1Br)N1CCC(c2nc3ccccc3s2)CC1 | · | · | – | – | – | ·
CCN(CC)C(=O)CSCc1cnn(-c2ccccc2)c1-n1cccc1 | – | – | – | 28µM | – | –
CC1Cc2ccccc2N1C(=O)CSc1nnc(NC(=O)Cc2cccs2)s1 (stereo not drawn) | – | – | 12.6µM | – | – | –
CCN1CCN(CCOCCOc2ccccc2-c2ccccc2)CC1 | · | · | – | ? | – | ·
Cc1ccc(CN2CCc3c(OCC(=O)Nc4cccc(C)c4C)cccc3C2=O)cc1 | – | · | – | 25µM | – | –
CC1(C)CC(=O)C(C(c2ccco2)C2C(=O)CC(C)(C)CC2=O)C(=O)C1 | – | – | – | ? | – | 7.9µM
CCSC1(SCC)N=C(N)C2(C#N)C(c3ccccc3)NC3=C(CCC3)C12C#N (stereo not drawn) | – | – | – | – | – | –
O=C(COC(=O)c1cc(S(=O)(=O)N2CCCCC2)ccc1N1CCOCC1)NC1CCS(=O)(=O)C1 (stereo not drawn) | · | · | – | – | – | ·
Cc1sc(NC(=O)c2ccc(=O)n(C)n2)nc1-c1ccccc1 | · | · | – | 28µM | – | ·
S=C(NCc1ccco1)N1CCN(Cc2ccc(Cl)cc2Cl)CC1 | – | – | – | ? | – | ?
COC(=O)c1ccc(N2C(=O)CC(Sc3n[nH]c(C)n3)C2=O)cc1 (stereo not drawn) | – | – | – | 0.562µM | – | 15.8µM
Clc1nc(-c2cccnc2)nc2scc(-c3ccccc3)c12 | – | · | – | ? | – | 20µM
CCOC(=O)Nc1sc2c(c1C#N)CCC(C)C2 (stereo not drawn) | – | – | – | ? | – | –
CCC(c1nnnn1C1CCCCC1)N(Cc1ccco1)Cc1cc2ccc(OC)cc2[nH]c1=O (stereo not drawn) | – | – | ? | ? | – | –
O=C(CCN1CCCCC1)Nc1ccccc1 | · | · | – | ? | – | ·
Cc1nnc(N(Cc2ccccc2)C(=O)c2cnccn2)s1 | – | – | –[7.67 µM] | – | – | –
Cc1ccc2cc(CN(Cc3nnnn3C3CCCC3)C3CCCCC3)c(=O)[nH]c2c1C | – | – | – | 7.94µM | – | –
O=C(NNC(=S)Nc1cccc(C(F)(F)F)c1)c1ccccc1Cl | – | · | – | 8.91µM | – | –
COCCCN1C(=O)c2ccc(C(=O)NCc3ccco3)cc2C1=O | – | – | – | 12.6µM | – | –
CCOc1ccccc1NC(=O)C(OC(=O)c1ccc(O)cc1)c1ccccc1 (stereo not drawn) | – | – | ? | 7.9µM | – | –
O=C(NC(=S)Nc1ccccc1[N+](=O)[O-])c1ccco1 | · | · | – | ? | – | ·
CCC1(c2ccc(Cl)cc2)NC(=S)N(c2ccc(C)cc2)N1 (stereo not drawn) | – | · | – | 28µM | – | ?
Cc1cc(C)nc(-n2ncc3c2CC(C)CC3=O)n1 (stereo not drawn) | · | · | – | · | · | ·
